# What was measured:
# Test in all cases: DAPPL (digital affinity profiling via proximity ligation, sequencing); 10 mM Tris-HCl pH 7.5, 50 mM NaCl, 1 mM DTT, 4% glycerol, room temperature, 30 min; GST-TFs on glutathione beads, 16-mer random dsDNA library, 0.1% formaldehyde crosslink after washing; high values mean tight binding
# [1] = biological target: T1, FEV (Homo sapiens, UniProt Q99581 1-238); conditions: protein: recombinant; tags: N-terminal GST; dsDNA, one strand shown
# T1 sequence: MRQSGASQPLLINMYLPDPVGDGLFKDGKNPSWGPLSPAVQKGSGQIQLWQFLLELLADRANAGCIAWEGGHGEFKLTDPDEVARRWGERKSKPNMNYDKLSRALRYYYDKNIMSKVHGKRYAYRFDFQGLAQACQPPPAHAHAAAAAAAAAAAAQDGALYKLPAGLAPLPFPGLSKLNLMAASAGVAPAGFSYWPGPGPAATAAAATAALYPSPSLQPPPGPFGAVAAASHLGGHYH
# Summary of the method: (§1)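 Pools of DNA-barcoded human transcription factors, expressed in yeast as GST fusions on glutathione beads and combined with a tag-only sample, were incubated with 200 nmole of a 16-mer random double-stranded DNA library. Incubation took 30 min at room temperature in Tris/NaCl/DTT/glycerol buffer and was followed by washing, 0.1% formaldehyde crosslinking, proximity ligation (BsaI/T4 ligase, 1 h, 37 °C), PCR amplification and sequencing on an Illumina NextSeq500. Binding signal is the ratio of a hexamer's read frequency for a factor to its frequency for the tag-only sample.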
# [2] = biological target: ETV5 (Homo sapiens, UniProt P41161 1-510); conditions: protein: recombinant; tags: N-terminal GST; dsDNA, one strand shown
# ETV5, sequence (P41161 whole entry): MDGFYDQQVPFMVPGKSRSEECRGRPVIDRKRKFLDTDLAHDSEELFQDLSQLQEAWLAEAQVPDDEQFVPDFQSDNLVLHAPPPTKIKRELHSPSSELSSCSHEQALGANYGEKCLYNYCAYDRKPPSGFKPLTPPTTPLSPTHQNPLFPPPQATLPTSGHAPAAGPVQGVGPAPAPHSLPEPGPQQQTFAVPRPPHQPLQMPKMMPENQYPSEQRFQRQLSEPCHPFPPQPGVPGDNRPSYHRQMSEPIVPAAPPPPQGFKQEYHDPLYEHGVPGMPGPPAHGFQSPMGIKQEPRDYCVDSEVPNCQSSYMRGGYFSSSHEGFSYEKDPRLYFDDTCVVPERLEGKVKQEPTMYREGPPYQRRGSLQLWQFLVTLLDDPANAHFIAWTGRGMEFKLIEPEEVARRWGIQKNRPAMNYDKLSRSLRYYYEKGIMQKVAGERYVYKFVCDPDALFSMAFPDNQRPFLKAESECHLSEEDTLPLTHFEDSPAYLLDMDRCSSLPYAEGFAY
# Summary of the method: as §1
# [3] = biological target: HSF1 (Homo sapiens, UniProt Q00613 1-529); conditions: protein: recombinant; tags: N-terminal GST; chain copies: 3; dsDNA, one strand shown
# HSF1, sequence (Q00613 whole entry): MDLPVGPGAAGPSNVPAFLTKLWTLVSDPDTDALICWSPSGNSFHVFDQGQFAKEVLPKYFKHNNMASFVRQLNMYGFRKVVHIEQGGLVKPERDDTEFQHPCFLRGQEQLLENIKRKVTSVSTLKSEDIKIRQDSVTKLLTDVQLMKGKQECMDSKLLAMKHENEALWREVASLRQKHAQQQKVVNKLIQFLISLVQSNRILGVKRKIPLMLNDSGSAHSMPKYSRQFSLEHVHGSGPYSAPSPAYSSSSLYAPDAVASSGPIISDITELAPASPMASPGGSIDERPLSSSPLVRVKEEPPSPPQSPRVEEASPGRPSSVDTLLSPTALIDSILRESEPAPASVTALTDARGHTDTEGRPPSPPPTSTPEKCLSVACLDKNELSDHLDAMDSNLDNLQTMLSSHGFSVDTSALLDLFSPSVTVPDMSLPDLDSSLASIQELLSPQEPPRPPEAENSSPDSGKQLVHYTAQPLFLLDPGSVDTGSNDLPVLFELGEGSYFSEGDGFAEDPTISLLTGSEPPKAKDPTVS
# Summary of the method: as §1
# [4] = biological target: T2, SPIC (Homo sapiens, UniProt Q8N5J4 1-248); conditions: protein: recombinant; tags: N-terminal GST; dsDNA, one strand shown
# T2 sequence: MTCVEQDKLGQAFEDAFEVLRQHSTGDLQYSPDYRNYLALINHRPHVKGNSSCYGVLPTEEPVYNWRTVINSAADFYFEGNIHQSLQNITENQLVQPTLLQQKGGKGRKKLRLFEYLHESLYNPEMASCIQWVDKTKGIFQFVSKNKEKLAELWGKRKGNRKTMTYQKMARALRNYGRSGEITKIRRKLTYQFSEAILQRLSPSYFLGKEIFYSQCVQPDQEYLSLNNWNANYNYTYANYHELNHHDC
# Summary of the method: as §1
# [5] = biological target: ELF4 (Homo sapiens, UniProt Q99607 1-663); conditions: protein: recombinant; tags: N-terminal GST; dsDNA, one strand shown
# ELF4, sequence (Q99607 whole entry): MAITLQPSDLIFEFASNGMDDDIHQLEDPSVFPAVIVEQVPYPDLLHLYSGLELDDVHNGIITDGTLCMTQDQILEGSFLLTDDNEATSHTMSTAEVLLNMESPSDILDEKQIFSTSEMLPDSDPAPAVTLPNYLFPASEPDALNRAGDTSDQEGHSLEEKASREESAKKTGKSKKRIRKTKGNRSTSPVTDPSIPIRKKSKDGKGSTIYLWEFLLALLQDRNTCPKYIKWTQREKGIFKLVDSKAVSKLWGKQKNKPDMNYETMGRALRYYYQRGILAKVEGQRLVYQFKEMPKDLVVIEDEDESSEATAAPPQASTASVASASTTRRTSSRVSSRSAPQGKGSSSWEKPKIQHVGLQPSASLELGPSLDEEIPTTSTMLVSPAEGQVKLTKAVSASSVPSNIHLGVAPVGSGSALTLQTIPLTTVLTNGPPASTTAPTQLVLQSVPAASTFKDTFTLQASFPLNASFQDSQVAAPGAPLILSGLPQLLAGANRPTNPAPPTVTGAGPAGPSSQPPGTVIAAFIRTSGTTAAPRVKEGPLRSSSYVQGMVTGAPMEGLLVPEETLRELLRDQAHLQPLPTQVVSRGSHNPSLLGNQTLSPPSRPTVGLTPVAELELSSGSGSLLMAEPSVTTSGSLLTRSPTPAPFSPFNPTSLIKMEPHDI
# Summary of the method: as §1
# [6] = biological target: T3, ELK4 (Homo sapiens, UniProt P28324-2 1-405); conditions: protein: recombinant; tags: N-terminal GST; dsDNA, one strand shown
# T3 sequence: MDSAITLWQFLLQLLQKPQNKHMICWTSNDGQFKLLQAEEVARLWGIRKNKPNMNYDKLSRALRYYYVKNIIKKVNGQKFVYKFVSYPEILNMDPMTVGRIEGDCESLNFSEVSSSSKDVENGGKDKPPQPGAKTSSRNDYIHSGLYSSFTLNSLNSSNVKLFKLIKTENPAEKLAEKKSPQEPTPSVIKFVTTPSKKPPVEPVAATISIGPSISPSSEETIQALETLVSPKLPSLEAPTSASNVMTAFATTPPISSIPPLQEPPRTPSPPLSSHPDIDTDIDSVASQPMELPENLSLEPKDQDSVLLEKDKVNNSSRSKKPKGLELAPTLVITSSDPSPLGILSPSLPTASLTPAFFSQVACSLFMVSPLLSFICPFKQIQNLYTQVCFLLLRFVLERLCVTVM
# Summary of the method: as §1
# [7] = biological target: T4, ETV2 (Homo sapiens, UniProt O00321 1-342); conditions: protein: recombinant; tags: N-terminal GST; dsDNA, one strand shown
# T4 sequence: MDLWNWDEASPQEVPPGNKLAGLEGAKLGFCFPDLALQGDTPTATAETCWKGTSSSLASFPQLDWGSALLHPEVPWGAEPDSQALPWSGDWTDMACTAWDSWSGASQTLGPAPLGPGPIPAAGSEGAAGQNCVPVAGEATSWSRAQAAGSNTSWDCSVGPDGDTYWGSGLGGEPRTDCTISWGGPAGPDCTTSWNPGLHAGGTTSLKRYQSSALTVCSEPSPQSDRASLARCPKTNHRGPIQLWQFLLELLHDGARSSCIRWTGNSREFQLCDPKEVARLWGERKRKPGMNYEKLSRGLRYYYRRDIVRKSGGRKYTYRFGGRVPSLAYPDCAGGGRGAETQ
# Summary of the method: as §1
# [8] = biological target: T5, ELF3 (Homo sapiens, UniProt P78545 1-371); conditions: protein: recombinant; tags: N-terminal GST; dsDNA, one strand shown
# T5 sequence: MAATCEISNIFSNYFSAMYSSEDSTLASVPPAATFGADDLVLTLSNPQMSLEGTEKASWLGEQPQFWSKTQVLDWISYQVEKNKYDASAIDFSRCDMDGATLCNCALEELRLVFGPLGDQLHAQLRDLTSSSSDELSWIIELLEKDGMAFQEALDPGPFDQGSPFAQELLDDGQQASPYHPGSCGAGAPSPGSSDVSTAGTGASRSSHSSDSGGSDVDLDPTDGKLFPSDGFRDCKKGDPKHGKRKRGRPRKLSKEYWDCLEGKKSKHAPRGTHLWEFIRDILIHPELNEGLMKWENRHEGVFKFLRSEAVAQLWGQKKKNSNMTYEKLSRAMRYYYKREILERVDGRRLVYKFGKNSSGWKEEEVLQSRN
# Summary of the method: as §1
# [9] = biological target: CRX (Homo sapiens, UniProt O43186 1-299); conditions: protein: recombinant; tags: N-terminal GST; dsDNA, one strand shown
# CRX, sequence (O43186 whole entry): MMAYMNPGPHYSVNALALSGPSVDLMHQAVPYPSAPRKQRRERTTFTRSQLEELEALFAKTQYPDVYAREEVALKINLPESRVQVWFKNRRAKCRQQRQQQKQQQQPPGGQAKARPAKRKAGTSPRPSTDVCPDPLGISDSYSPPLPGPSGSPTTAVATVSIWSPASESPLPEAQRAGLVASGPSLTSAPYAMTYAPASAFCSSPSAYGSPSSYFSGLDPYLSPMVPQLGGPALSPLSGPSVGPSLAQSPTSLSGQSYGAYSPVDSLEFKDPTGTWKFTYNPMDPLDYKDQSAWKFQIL
# Summary of the method: as §1
# [10] = biological target: ETV1 (Homo sapiens, UniProt P50549 1-477); conditions: protein: recombinant; tags: N-terminal GST; dsDNA, one strand shown
# ETV1, sequence (P50549 whole entry): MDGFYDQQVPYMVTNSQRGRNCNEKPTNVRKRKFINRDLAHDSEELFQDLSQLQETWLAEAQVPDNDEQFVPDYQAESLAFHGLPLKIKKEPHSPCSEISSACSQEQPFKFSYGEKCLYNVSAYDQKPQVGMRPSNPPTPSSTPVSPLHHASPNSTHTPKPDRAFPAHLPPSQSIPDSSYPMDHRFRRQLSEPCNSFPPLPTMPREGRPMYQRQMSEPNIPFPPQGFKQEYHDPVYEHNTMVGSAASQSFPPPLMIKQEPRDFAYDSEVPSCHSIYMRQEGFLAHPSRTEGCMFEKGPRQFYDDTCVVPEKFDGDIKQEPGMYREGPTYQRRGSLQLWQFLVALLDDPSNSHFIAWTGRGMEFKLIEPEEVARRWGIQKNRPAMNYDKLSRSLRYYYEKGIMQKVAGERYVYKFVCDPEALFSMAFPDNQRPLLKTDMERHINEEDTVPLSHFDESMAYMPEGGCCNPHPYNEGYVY
# Summary of the method: as §1
# [11] = biological target: T6, ERF (Homo sapiens, UniProt P50548 1-548); conditions: protein: recombinant; tags: N-terminal GST; dsDNA, one strand shown
# T6 sequence: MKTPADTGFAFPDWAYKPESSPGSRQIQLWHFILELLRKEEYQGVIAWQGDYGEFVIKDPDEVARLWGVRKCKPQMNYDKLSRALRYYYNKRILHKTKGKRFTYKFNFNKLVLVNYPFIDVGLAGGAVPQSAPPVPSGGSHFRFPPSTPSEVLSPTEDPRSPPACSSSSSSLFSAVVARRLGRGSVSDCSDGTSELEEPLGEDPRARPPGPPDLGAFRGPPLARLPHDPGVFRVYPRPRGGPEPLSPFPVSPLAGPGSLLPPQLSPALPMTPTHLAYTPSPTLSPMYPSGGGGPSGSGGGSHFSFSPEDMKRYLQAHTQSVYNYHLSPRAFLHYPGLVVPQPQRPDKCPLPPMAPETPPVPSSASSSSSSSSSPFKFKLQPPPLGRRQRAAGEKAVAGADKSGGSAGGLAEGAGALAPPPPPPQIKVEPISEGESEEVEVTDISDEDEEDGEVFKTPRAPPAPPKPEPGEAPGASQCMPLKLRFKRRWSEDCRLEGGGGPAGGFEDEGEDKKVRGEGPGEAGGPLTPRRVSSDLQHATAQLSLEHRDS
# Summary of the method: as §1
# [12] = biological target: T7, ETV3L (Homo sapiens, UniProt Q6ZN32 1-361); conditions: protein: recombinant; tags: N-terminal GST; dsDNA, one strand shown
# T7 sequence: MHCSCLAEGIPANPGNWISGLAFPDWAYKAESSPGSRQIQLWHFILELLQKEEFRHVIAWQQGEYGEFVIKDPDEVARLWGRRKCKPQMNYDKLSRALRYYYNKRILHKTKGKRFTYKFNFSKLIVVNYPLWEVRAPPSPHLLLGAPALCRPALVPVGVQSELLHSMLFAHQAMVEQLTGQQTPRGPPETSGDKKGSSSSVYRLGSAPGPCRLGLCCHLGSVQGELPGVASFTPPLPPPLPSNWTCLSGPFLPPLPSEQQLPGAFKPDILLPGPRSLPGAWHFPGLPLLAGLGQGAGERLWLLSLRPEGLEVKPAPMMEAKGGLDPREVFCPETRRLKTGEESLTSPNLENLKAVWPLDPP
# Summary of the method: as §1
# [13] = biological target: T8, ETS2 (Homo sapiens, UniProt P15036 1-469); conditions: protein: recombinant; tags: N-terminal GST; dsDNA, one strand shown
# T8 sequence: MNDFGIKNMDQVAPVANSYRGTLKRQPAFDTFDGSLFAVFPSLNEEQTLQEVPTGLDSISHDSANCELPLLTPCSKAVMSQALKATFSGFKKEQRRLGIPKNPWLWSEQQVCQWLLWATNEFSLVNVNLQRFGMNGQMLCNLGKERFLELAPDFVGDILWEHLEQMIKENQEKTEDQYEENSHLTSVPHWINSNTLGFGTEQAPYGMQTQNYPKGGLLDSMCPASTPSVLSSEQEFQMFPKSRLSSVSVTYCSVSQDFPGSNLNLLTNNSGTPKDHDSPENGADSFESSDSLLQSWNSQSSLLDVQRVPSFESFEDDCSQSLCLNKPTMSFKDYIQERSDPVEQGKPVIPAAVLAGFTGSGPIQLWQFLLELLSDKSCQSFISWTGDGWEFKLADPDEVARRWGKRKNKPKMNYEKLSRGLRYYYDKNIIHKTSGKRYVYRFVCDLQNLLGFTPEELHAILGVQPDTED
# Summary of the method: as §1
# [14] = biological target: T9, SPDEF (Homo sapiens, UniProt O95238 1-335); conditions: protein: recombinant; tags: N-terminal GST; dsDNA, one strand shown
# T9 sequence: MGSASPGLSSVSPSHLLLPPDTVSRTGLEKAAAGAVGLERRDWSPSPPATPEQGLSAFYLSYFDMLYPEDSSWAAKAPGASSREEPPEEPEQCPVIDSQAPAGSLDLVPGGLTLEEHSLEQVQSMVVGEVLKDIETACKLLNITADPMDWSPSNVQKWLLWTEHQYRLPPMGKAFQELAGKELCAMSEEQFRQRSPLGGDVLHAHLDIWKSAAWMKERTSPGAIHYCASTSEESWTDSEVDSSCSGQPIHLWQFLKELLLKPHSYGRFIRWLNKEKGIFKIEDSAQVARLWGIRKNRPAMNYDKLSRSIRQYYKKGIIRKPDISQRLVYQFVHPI
# Summary of the method: as §1
# [15] = biological target: T10, ETV7 (Homo sapiens, UniProt Q9Y603 1-341); conditions: protein: recombinant; tags: N-terminal GST; dsDNA, one strand shown
# T10 sequence: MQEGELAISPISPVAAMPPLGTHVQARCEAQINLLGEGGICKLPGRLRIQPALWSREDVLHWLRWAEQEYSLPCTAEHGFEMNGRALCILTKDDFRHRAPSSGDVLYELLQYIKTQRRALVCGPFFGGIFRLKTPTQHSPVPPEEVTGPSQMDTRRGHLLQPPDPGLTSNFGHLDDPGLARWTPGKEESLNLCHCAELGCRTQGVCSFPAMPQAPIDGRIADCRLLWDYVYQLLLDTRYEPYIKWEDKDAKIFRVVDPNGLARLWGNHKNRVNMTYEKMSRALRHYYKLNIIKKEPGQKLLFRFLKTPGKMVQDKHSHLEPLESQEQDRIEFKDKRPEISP
# Summary of the method: as §1
# [16] = biological target: T11, ELF5 (Homo sapiens, UniProt Q9UKW6-2 1-255); conditions: protein: recombinant; tags: N-terminal GST; dsDNA, one strand shown
# T11 sequence: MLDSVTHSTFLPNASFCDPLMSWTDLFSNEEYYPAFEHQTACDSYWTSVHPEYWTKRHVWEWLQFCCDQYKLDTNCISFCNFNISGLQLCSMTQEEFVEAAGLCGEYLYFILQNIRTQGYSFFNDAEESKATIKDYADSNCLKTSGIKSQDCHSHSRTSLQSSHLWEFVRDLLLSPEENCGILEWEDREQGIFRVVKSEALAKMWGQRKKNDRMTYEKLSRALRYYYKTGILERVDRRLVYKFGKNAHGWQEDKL
# Summary of the method: as §1
# [17] = biological target: T12, ETV3 (Homo sapiens, UniProt P41162-2 1-143); conditions: protein: recombinant; tags: N-terminal GST; dsDNA, one strand shown
# T12 sequence: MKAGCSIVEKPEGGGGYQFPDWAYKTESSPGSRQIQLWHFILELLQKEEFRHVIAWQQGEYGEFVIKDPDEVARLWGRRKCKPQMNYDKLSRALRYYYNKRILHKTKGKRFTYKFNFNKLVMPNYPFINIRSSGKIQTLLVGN
# Summary of the method: as §1
# [18] = biological target: ETV6 (Homo sapiens, UniProt P41212 1-452); conditions: protein: recombinant; tags: N-terminal GST; dsDNA, one strand shown
# ETV6, sequence (P41212 whole entry): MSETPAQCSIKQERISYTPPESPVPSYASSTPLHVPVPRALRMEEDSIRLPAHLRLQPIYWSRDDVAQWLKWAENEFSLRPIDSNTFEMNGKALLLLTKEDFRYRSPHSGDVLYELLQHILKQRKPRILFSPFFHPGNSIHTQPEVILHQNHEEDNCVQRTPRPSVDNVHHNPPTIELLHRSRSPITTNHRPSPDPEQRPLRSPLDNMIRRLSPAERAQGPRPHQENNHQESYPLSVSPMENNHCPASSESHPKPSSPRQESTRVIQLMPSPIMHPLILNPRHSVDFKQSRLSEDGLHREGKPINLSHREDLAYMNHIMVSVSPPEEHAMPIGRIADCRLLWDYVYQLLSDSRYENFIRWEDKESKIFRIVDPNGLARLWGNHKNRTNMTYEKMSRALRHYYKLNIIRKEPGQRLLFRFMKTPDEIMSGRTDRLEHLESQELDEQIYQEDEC
# Summary of the method: as §1
sequence,measurement,setting,value
CAAAAT,binding signal,[1],"1.17 fold enrichment (6-mer frequency, TF over GST control)"
same,binding signal,[2],"1.22 fold enrichment (6-mer frequency, TF over GST control)"
same,binding signal,[3],"1.2 fold enrichment (6-mer frequency, TF over GST control)"
same,binding signal,[4],"1.16 fold enrichment (6-mer frequency, TF over GST control)"
same,binding signal,[5],"1.25 fold enrichment (6-mer frequency, TF over GST control)"
same,binding signal,[6],"1.23 fold enrichment (6-mer frequency, TF over GST control)"
same,binding signal,[7],"1.28 fold enrichment (6-mer frequency, TF over GST control)"
same,binding signal,[8],"1.2 fold enrichment (6-mer frequency, TF over GST control)"
same,binding signal,[9],"1.22 fold enrichment (6-mer frequency, TF over GST control)"
same,binding signal,[10],"1.25 fold enrichment (6-mer frequency, TF over GST control)"
same,binding signal,[11],"1.33 fold enrichment (6-mer frequency, TF over GST control)"
same,binding signal,[12],"1.19 fold enrichment (6-mer frequency, TF over GST control)"
same,binding signal,[13],"1.2 fold enrichment (6-mer frequency, TF over GST control)"
same,binding signal,[14],"1.1 fold enrichment (6-mer frequency, TF over GST control)"
same,binding signal,[15],"1.28 fold enrichment (6-mer frequency, TF over GST control)"
same,binding signal,[16],"1.13 fold enrichment (6-mer frequency, TF over GST control)"
same,binding signal,[17],"1.12 fold enrichment (6-mer frequency, TF over GST control)"
same,binding signal,[18],"1.26 fold enrichment (6-mer frequency, TF over GST control)"
